Assay outcomes: PubChem BioAssay, The Scripps Research Institute Molecular Screening Center
DAX1 inh-1 – DAX1 (NR0B1) inhibitors, primary screen, cell-based, HEK293, Gal4-DAX1, luciferase luminescence; Nuclear receptor subfamily 0 group B member 1 (Homo sapiens), P51843; HEK293 Gal4-DAX1 luciferase reporter; inhibition, % at 6.75 µM; actives 0.99% (n = 340,000); AID 504766, 2011;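 active = inhibition above the mean over all tested compounds plus 3 SD, cut at about 4.2% in these data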;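 note: 0% = DAX1-transfected cells with DMSO and 100% = empty-vector control cells with DMSO; inhibition shows as a rise in luminescence from relieved DAX1 repression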
Target sequence (P51843 207-470 limits assumed): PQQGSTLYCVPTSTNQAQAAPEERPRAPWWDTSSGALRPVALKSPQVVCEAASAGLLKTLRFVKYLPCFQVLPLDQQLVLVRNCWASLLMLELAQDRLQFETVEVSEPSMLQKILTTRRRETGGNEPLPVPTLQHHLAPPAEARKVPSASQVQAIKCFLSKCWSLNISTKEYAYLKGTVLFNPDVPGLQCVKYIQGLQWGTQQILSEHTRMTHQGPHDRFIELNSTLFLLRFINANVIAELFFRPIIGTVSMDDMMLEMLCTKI
DAX1 inh-2 – DAX1 (NR0B1) inhibitors on StAR promoter, primary screen, cell-based, luminescence, SF-1 (NR5A1), full-length DAX-1 | HEK293T StAR-luciferase reporter, SF-1/DAX-1 repression relief | inhibition, % at 6.8 µM | actives 1.1% (n = 370,000);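 active = inhibition above the mean over all tested compounds plus 3 SD, cut at about 3.6% in these data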;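 note: 0% = DAX-1 cells with DMSO and 100% = cells lacking DAX-1 with DMSO; higher inhibition means more luminescence from relief of DAX-1 repression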
hcDAF12 agonist – H. contortus DAF-12 nuclear receptor activators, primary screen, cell-based, luminescence, HEK293, lit1-tk-luc reporter; HEK293 hcDAF-12 lit1-tk-luc reporter; 0% DMSO, 100% Δ7-dafachronic acid; activation, % at 6.8 µM; actives 1.4% (n = 370,000); AID 652067, 2013;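 active = activation above the mean of all tested compounds plus 3 SD, cut at about 5.5% in these data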;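 note: 100% = response to 3 µM Δ7-dafachronic acid high control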
ssDAF-12 act – S. stercoralis DAF-12 nuclear receptor activators, primary screen, cell-based, luminescence, HEK293, GRIP1 co-expression, lit1-tk-luc; AID 652126, 2013; HEK293 ssDAF-12/GRIP1 lit1-tk-luc reporter; % of 3 µM dafachronic acid response; Nuclear hormone receptor DAF-12 (Strongyloides stercoralis); actives 1% (n = 370,000); activation, % at 6.8 µM;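 active = activation above the mean over all tested compounds plus 3 SD, cut at about 0.9% in these data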;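 note: 0% = DMSO-only wells and 100% = 3 µM delta7-dafachronic acid wells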
hgDAF-12 ag – H. glycines DAF-12 receptor agonists, primary screen, cell-based, luminescence, HEK293, GAL4 fusion, UAS-luciferase. AID 687014, 2013. activation, % at 6.8 µM. HEK293 GAL4-hgDAF12 UAS-luciferase reporter, agonist luminescence; normalized to butyrate control. Nuclear hormone receptor DAF-12 (Heterodera glycines), GAL4 fusion. actives 1.8% (n = 370,000);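 active = activation above a cutoff set at the mean of all screened compounds plus 3 SD, cut at about 10% in these data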;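 note: 0% = DMSO wells and 100% = sodium butyrate wells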
hgDAF12 conf – H. glycines DAF-12 receptor agonists, confirmation, cell-based, luminescence, HEK293, GAL4-LBD fusion. shares compounds with hgDAF-12 ag. HEK293 GAL4-hgDAF12 luciferase reporter, agonist mode; percent of butyrate response. activation, % at 6.8 µM. actives 80% (n = 3,300). AID 743050, 2013;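 active = mean activation over triplicate wells above the hit cutoff derived from the earlier primary screen, cut at about 11% in these data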;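 note: 0% = DMSO low control and 100% = 2 mM sodium butyrate high control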
LXR ag 2 – LXR agonists, Gal4 luciferase reporter, confirmation, counter-screen for hgDAF-12 agonist project, cell-based, luminescence, HEK293, H. glycines campaign. shares compounds with hgDAF-12 ag. 24 h. activation, % at 6.8 µM. 3,300 tested, under 10 active. AID 743051, 2013;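 active = mean activation of the triplicate above a set limit carried over from the primary screen, none filed active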
* = called active by the depositor; / = no result given. Most compounds without a hit are left out; they make up all but 4.1% or so of the library.

SMILES | DAX1 inh-1 | DAX1 inh-2 | hcDAF12 agonist | ssDAF-12 act | hgDAF-12 ag | hgDAF12 conf | LXR ag 2
CCOC(=O)[C@@]12CCCC=C1N(CCc1ccc(Cl)cc1)C(=O)[C@H]2CC(=O)NCc1ccccc1 | / | -2 | -3 | -1 | 1 | / | /
O=C(C[C@H]1CC[C@@H](NS(=O)(=O)c2ccccc2)[C@@H](CO)O1)NCc1ccc(Cl)c(Cl)c1 | / | -1 | -1 | -1 | -1 | / | /
Cc1cccc(N=Nc2cnc(N)s2)c1 | 4.4* | 1 | 4 | -1 | 18* | 7 | 0
CC(=O)c1sc(NC(=O)c2cnc(Cl)c(Cl)c2)nc1C | 1 | 1 | 4 | 0 | 6 | / | /
O=C(c1ccc2nc(Cc3ccccc3F)oc2c1)N1CCCC1 | 2 | 3 | 5 | 0 | 15* | 14* | 0
O=C(CC1OC(=O)c2ccccc21)NCC1COc2ccccc2O1 (centres undefined) | -1 | 1 | -1 | -1 | 1 | / | /
O=C(NCCN1CCOCC1)c1cc(-c2cccs2)on1 | 3 | -1 | 1 | 0 | 20* | 29* | 0
COc1ccc(Cc2c(-c3ccc(F)cc3)nc3ccc(Br)cn23)c(C)c1 | / | 0 | 2 | 0 | 14* | 8 | 0
COc1cccc(-c2nc(=S)c3c(o2)CCCC3)c1 | 5.1* | 3.7* | 2 | 0 | 13* | 17* | 0
Cc1ccc(C(=O)Nc2ncn[nH]2)cc1 | 3 | 0 | -1 | -1 | 2 | / | /
CCOc1ccc(NC(c2ccccn2)c2oc(CO)cc(=O)c2O)cc1 (centres undefined) | 2 | 3 | 4 | 1.4* | 14* | 13* | 0
O=C(OCC(=O)N1CCOCC1)c1ccccc1Cc1ccccc1 | 3 | 4.1* | 6.3* | 1 | 17* | 18* | 1
NC(=O)c1ccccc1OCCOCCOCCOc1ccccc1C(N)=O | 1 | 1 | -1 | -1 | -1 | / | /
Cc1ccc2nc(-c3ccc(SCC(=O)O)nc3)[nH]c2c1 | -1 | 1 | 1 | 0 | 6 | / | /
O=C(CN1CCN(c2ccc(O)cc2)CC1)Nc1ccc2c(c1)OCCCO2 | 0 | -3 | -2 | -2 | -2 | / | /
O=C1Nc2ccccc2SC1c1ccccc1 (centres undefined) | 0 | 0 | -2 | -1 | 0 | / | /
COc1ccc(CNc2ccc3c(c2)nc(C)n3C)cc1 | 0 | 2 | 3 | -1 | 6 | / | /
COC(=O)CN1C(=O)C(O)(CC(=O)c2ccc(Br)cc2)c2ccccc21 (centres undefined) | 3 | 0 | 0 | -1 | 2 | / | /
O=C(Nc1ccc(Cl)cn1)c1cccc(F)c1 | -1 | 0 | 3 | 0 | 17* | 17* | 1
Cc1scc(C(=O)N/N=C/c2ccsc2)c1C | 2 | 3 | 2 | 1.1* | 18* | 17* | 0
Cc1ccc(-c2cc(C(=O)NCc3ccccn3)c3ccccc3n2)cc1C | -2 | 0 | 1 | -1 | 5 | / | /
Cc1ccc(N(C)S(=O)(=O)c2cccc(C(=O)Nc3nc4ccccc4[nH]3)c2)cc1 | 0 | -1 | -3 | -2 | -3 | / | /
CC1(NC(=O)NCCCCCCNC(=O)NC2(C)CCS(=O)(=O)C2)CCS(=O)(=O)C1 (centres undefined) | 2 | 0 | -2 | -1 | -2 | / | /
Cc1cc(N2CCOCC2)ccc1/C=C1/SC(=O)NC1=O | 1 | 1 | 5 | 0 | 16* | 9 | 0
C/C(=N\Nc1ccc([N+](=O)[O-])cc1)c1ccco1 | 4.8* | 1 | 3 | 0 | 15* | 15* | 1
SMILES | DAX1 inh-1 | DAX1 inh-2 | hcDAF12 agonist | ssDAF-12 act | hgDAF-12 ag | hgDAF12 conf | LXR ag 2
COc1ccc(CN2C(=O)N3Cc4ccccc4C3CS2(=O)=O)cc1 (centres undefined) | / | 1 | -1 | -2 | -2 | / | /
O=C(N/N=C/c1ccc(Br)o1)c1ccc2c(c1)OCCO2 | 1 | 2 | 3 | 0 | 16* | 11* | 1
Cc1ccc(-c2cc(N)n(-c3ccc(F)cc3)n2)cc1 | 1 | 4.3* | 5 | -1 | 15* | 10 | 1
Cc1cc2c([nH]c3ccccc32)c2c1OC(C)(C)C=C2 | 5.0* | 4.2* | 2 | 1.1* | 14* | 11* | 0
Cc1c(C)c(C)c(CN2CCCC2)c(C)c1C | 1 | 1 | 0 | -1 | 2 | / | /
COC(=O)c1cc(-c2ccc(OC)cc2)on1 | -1 | 0 | -2 | -2 | -1 | / | /
N#Cc1ccc(NC(=O)OC2CC3CC2[C@H]2CCCCN2[C@H]3Cc2ccccc2)cc1 (some centres undefined) | / | -1 | -2 | 0 | 0 | / | /
Nn1c(SCC(=O)N2CCOCC2)nnc1-c1n[nH]c2c1CCC2 | / | 0 | 0 | -1 | 5 | / | /
CCOC(=O)[C@]12CCCC3=C1N(CCC3)C(=O)[C@@H](CC(=O)NCCc1ccccc1OC)C2 | / | -1 | -3 | -2 | -1 | / | /
COc1cc2c(=O)[nH]c3cc([N+](=O)[O-])ccc3c2cc1[N+](=O)[O-] | 0 | -6 | -3 | -1 | -2 | / | /
CCOC(=O)c1ccc(OS(=O)(=O)c2ccccc2)c(OC)c1 | 1 | 3 | 4 | 0 | 16* | 11* | 1
O=C(NC1CCCC1)c1cc(-c2ccc(F)cc2)on1 | 5.8* | 2 | 1 | 0 | 23* | 37* | 1
CC(=O)Nc1ccc(N=Cc2ccc(OCc3ccccc3)cc2)cc1 | 1 | -1 | 5 | 0 | 14* | 11* | 0
CC(C)(C)OC(=O)N1Cc2cc3ccccc3nc2C1 | 1 | 3.6* | 3 | 0 | 16* | 13* | 1
C=CCN(CC#Cc1ccccc1)Cc1ccc(OC)cc1 | / | 0 | 2 | -1 | -1 | / | /
Clc1ccc2nc(CSCc3ccccc3)cn2c1 | 2 | 4.0* | 2 | 0.9* | 19* | 14* | 1
CN(C)c1cccc(C(=O)Nc2nc3ccccc3[nH]2)c1 | -3 | 2 | 5 | 0 | 15* | 9 | 1
O=c1c(-c2ccccc2)nc2ccccc2n1C(c1ccccc1)c1nc2ccccc2[nH]1 (centres undefined) | / | 1 | -2 | -1 | 7 | / | /
